Several values for one entry are separate records, joined by “and”; a condition that tells them apart may be missing. Equal values may be shown once. Compounds without any hit were thinned out: in the full panel of roughly 83,000, 20% have a hit.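 A percent growth of 40 corresponds to 60% growth inhibition; 0 means no net growth; -100 means all cells died. Active threshold: below 10.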 Where a structure was tested more than once in an assay, its records may differ in their call. Activity calls are given as the source filed them.

Some test systems named below: DU-145 prostate; K-562 leukemia; MALME-3M melanoma; MDA-MB-231 breast; RXF 393 renal; SF-268 CNS; SF-295 CNS; SF-539 CNS; UACC-257 melanoma; M14 melanoma.
Holding throughout (experiment): NCI-60 one-dose screen, 48 h (100 = growth as untreated, 0 = no growth, -100 = all killed)
Common to all, as to details: 10 µM

In the case of `CC1=CC(=C(c2ccc(N)cc2)c2ccc(N)cc2)C=CC1=N`, the growth in the assay on DU-145 prostate is 18.6% (inactive) and 38.3% (inactive); in the assay on K-562 leukemia it was 21.1% (inactive) and 24.5% (inactive); in the assay with MALME-3M melanoma it was 0.759% (active) and 56.2% (inactive); in the assay with MDA-MB-231 breast it was 6.87% (active) and 21.8% (inactive); in the assay with RXF 393 renal it was -12.8% (active) and 62.6% (inactive); in the assay with SF-268 CNS it was 26.1% (inactive) and 29% (inactive). Besides, the growth was -7.28% (active) in the assay with SF-295 CNS; 8.88% (active) and 16.1% (inactive) in the assay with SF-539 CNS; -6.06% (active) and 8.33% (active) with UACC-257 melanoma; 27.4% (inactive) with M14 melanoma.
`Cc1cc(N(CCOS(C)(=O)=O)CCOS(C)(=O)=O)ccc1C=Nc1ccc(-c2nc(Cc3ccccc3)sc2C)cc1`: the growth in the assay with DU-145 prostate is 11.8% (inactive); in the assay on K-562 leukemia, 21.7% (inactive); with MALME-3M melanoma it was 58% (inactive); in the assay on MDA-MB-231 breast, 77.2% (inactive); in the assay with RXF 393 renal, 45.9% (inactive); in the assay with SF-268 CNS it was 39.4% (inactive). In addition, the growth in the assay with SF-295 CNS was 12.6% (inactive); with SF-539 CNS, 15% (inactive); in the assay with UACC-257 melanoma, 6.01% (active); in the assay on M14 melanoma it was 25.8% (inactive).
On to `C=C1C(=O)OC2CC1C(OC(C)=O)C/C(C)=C/CC/C(C)=C\CCC2(C)O` (centres undefined), for which the growth in the assay with DU-145 prostate was -5% (active); in the assay with K-562 leukemia, -40% (active); in the assay on MALME-3M melanoma it was 18.6% (inactive); in the assay with MDA-MB-231 breast, 20.3% (inactive); with RXF 393 renal, 13.1% (inactive); in the assay with SF-268 CNS, 27.1% (inactive). Moreover, the growth was 106% (inactive) in the assay with SF-295 CNS, 11.2% (inactive) in the assay with SF-539 CNS, 58.2% (inactive) in the assay with UACC-257 melanoma and 16.4% (inactive) with M14 melanoma.
`O=[N+]([O-])c1cc[n+]([O-])cc1`: the growth is 120% (inactive) with DU-145 prostate; 117% (inactive) in the assay on K-562 leukemia; 101% (inactive) in the assay with MALME-3M melanoma; 95.9% (inactive) with MDA-MB-231 breast; 114% (inactive) with RXF 393 renal; 107% (inactive) in the assay on SF-268 CNS. For the same compound, the growth in the assay with SF-295 CNS is 101% (inactive); with SF-539 CNS, 122% (inactive); with UACC-257 melanoma it was 76.5% (inactive); in the assay with M14 melanoma, 113% (inactive).
Take `Cc1ccc(Sc2ccccc2N)cc1`: the growth in the assay on DU-145 prostate was 6.34% (active); in the assay with K-562 leukemia, 108% (inactive); in the assay on MALME-3M melanoma it was 116% (inactive); in the assay on MDA-MB-231 breast, 102% (inactive); in the assay on RXF 393 renal, 67.4% (inactive); in the assay on SF-268 CNS, 98.1% (inactive). Besides, the growth in the assay with SF-295 CNS is 88.8% (inactive); in the assay with SF-539 CNS it was 114% (inactive); in the assay with UACC-257 melanoma, 98.5% (inactive); in the assay with M14 melanoma, 99.5% (inactive).
Take `C#CCN(Cc1ccc2nc(N)[nH]c(=O)c2c1)c1ccc(C(=O)NC(CCC(=O)O)C(=O)O)cc1` (centres undefined): the growth in the assay with DU-145 prostate was 48.6% (inactive); in the assay on K-562 leukemia, 58.9% (inactive); in the assay on MALME-3M melanoma it was 86.8% (inactive); with RXF 393 renal, 72.9% (inactive); in the assay with SF-268 CNS it was 70.4% (inactive); in the assay with SF-295 CNS, 99.5% (inactive). Besides, the growth in the assay with SF-539 CNS was 0.195% (active); in the assay with UACC-257 melanoma, 92.1% (inactive); in the assay on M14 melanoma, 44.7% (inactive).
As to `COc1ccc(C(=O)C(CN(C)C)CN(C)C)cc1`, the growth in the assay on DU-145 prostate was 56.9% (inactive); in the assay on K-562 leukemia, -19.4% (active); in the assay with MALME-3M melanoma it was -70.7% (active); in the assay on MDA-MB-231 breast, 104% (inactive); with RXF 393 renal, 63.9% (inactive); in the assay with SF-268 CNS, 96.5% (inactive). The growth in the assay with SF-295 CNS was 102% (inactive); in the assay on SF-539 CNS, 96.3% (inactive); with UACC-257 melanoma, 73.1% (inactive); with M14 melanoma it was 52% (inactive).
For `CN(C)CCOC1(Cc2ccc(Cl)cc2Cl)CCC(C(C)(C)C)CC1` (centres undefined), the growth is 22.7% (inactive) and 7.69% (active) with DU-145 prostate; -37.2% (active) and -48.5% (active) in the assay with K-562 leukemia; -48.2% (active) and -65.3% (active) in the assay with MALME-3M melanoma; 7.18% (active) and -26.3% (active) in the assay with MDA-MB-231 breast; 30.2% (inactive) and -32.5% (active) in the assay with RXF 393 renal; 46.1% (inactive) and 34.9% (inactive) in the assay on SF-268 CNS. Also, the growth in the assay on SF-295 CNS is -44% (active) and -69.9% (active); in the assay with SF-539 CNS, 39.7% (inactive) and 46.6% (inactive); in the assay with UACC-257 melanoma, -33.6% (active) and 2.54% (active); with M14 melanoma it was -34.4% (active) and -59.1% (active).

Source of the values: PubChem BioAssay (NCI).
